Test results from PubChem BioAssay AID1578 (Sanford-Burnham Center for Chemical Genomics, 2009).
Screen size: about 290,000 compounds; about 3,000 (1%) were called active. Only a selection was taken, and actives are over-represented in it overall. Unmarked numbers belong to inactive results. No stated cut-off is given here; in the data, active means inhibition mostly above about 36% (no sharp cut-off); inactive means mostly below about 34%.

Assay: NOD1 signaling inhibitors, primary screen, cell-based, luminescence, uHTS (AID 1578);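 further: HEK-293T reporter cells stimulated with the NOD1 agonist gamma-tri-DAP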
Details: NOD1-driven NF-kB luciferase reporter cells, at 4 µM, stronger effect = higher value

Row | SMILES | inhibition
1 | CCCOc1ccc(N2C(=O)CC(N(CCc3ccc(OC)c(OC)c3)C(=S)Nc3ccccc3)C2=O)cc1 (stereo not given) | -8.1%
2 | COc1ccc(/C=C/C(=O)N2CCN(c3ccccn3)CC2)cc1 | -37.3%
3 | Cc1[nH]n(-c2ccc(Br)cc2)c(=O)c1/C=N/NC(=O)c1ccccc1 | 69%
4 | Cn1c(=O)c2c(nc(N/N=C/c3ccc(OC(=O)c4ccco4)cc3)n2Cc2ccccc2)n(C)c1=O | 26.6%
5 | CCOc1cc(/C=N/NC(=O)C(=O)NCc2ccc3c(c2)OCO3)ccc1OCC(=O)N1CCOCC1 | -4.3%
6 | O=[N+]([O-])c1ccc(Cl)c(CN2CCN(c3ncccn3)CC2)c1 | -27.2%
7 | CC1(C)CC(=O)C=C(Nc2cc(-c3ccccc3)[nH]n2)C1 | -25.9%
8 | COc1cccc(CNC(C)(C)CO)c1OCc1ccc(Cl)cc1 | -33%
9 | COc1cc(-c2nnc(SCC(=O)N(Cc3ccccc3)C(C)(C)C)o2)cc(OC)c1OC | 10.5%
10 | CCN(CC)S(=O)(=O)c1ccc2c(c1)c(=O)c(C(=O)NCCOC)cn2C | -12.6%
11 | Cc1c(/C=N/NC(=O)c2ccc(O)cc2)c2ccccn2c1C(=O)c1ccc(F)cc1 | 17.9%
12 | O=C(CCCN1C(=O)/C(=C/c2cccs2)SC1=S)Nc1cccc(C(=O)O)c1 | -20.6%
13 | CCCCN(CC)S(=O)(=O)c1c(C)[nH]c(=O)[nH]c1=O | -34.4%
14 | Cc1ccsc1C(=O)NNC(=O)C1CC=CCC1C(=O)O (stereo not given) | -25.2%
15 | O=S(=O)(Nc1cc(Sc2ncn[nH]2)c(O)c2ccccc12)c1ccccc1 | -1.5%
16 | CCOc1ccc(NC(=O)c2cccnc2Cl)c([N+](=O)[O-])c1 | -27.8%
17 | CCn1nc(C(=O)NCC(c2cccs2)N2CCOCC2)c2ccccc2c1=O (stereo not given) | -2.4%
18 | Cn1c(N2CCCC2)nc2c1c(=O)n(Cc1ccc(Cl)cc1)c(=O)n2C | -9.4%
19 | Nc1cc(S(=O)(=O)c2ccc(O)c(N)c2)ccc1O | -4.4%
20 | CC(=O)c1cccc(CN2CCN(C3CCCCC3)C(CCO)C2)c1 (stereo not given) | -6.2%
21 | c1ccc(-c2noc(-c3ccncc3)n2)nc1 | -30.8%
22 | CC(c1ccccc1)c1nnc(NC(=O)c2ccc3c(c2)OCO3)s1 (stereo not given) | 5.6%
23 | O=C(NC1CC2CCC(C1)N2Cc1ccco1)c1ccccc1 (stereo not given) | -29.6%
24 | CCN(CC)C(=O)c1ccc(Nc2nnc(-c3ccc(O)cc3)c3ccccc23)cc1 | 72.7% (active)

Row | SMILES | inhibition
25 | CC(C)C(NS(=O)(=O)c1ccccc1)C(=O)OCc1cc([N+](=O)[O-])cc2c1OCOC2 (stereo not given) | -12.4%
26 | O=C(NCc1ccncc1)c1ccc(Oc2ccccc2)cc1 | 18.9%
27 | Cn1c(N/N=C/c2cccs2)nc2c1c(=O)n(Cc1ccccc1)c(=O)n2C | -22.5%
28 | COc1cccc(CN(C)C(=O)CNC(=O)c2ccc3c(c2)OCO3)c1OC | -8.5%
29 | CN(C)c1oc(/C=C/c2cccs2)nc1S(=O)(=O)c1ccccc1 | 32.1%
30 | COc1ccccc1CCNC(=O)c1ccoc1C | -33.7%
31 | C/C(=N\NC(=O)C1CC1)c1cccs1 | -17.5%
32 | O=C(Nc1cccc(S(=O)(=O)C(F)F)c1)c1ccc(Cl)c(S(=O)(=O)N2CCOCC2)c1 | 4.5%
33 | COc1cc2c(cc1OC)C(c1ccc(-c3ccccc3Cl)o1)=NCC2 | 75.2% (active)
34 | COc1ccc(NC(=O)Cn2ncc(Cl)c(Cl)c2=O)cc1S(=O)(=O)N1CCOCC1 | 43.5%
35 | N#Cc1cc([N+](=O)[O-])ccc1NC(=O)COC(=O)CC1CCCC1 | -12.2%
36 | COC(=O)NC(NS(=O)(=O)c1ccccc1)(C(=O)OC)C(F)(F)F (stereo not given) | -0.4%
37 | COc1ccc(-c2nsc3c(N4CCCC4)ncnc23)cc1 | 37.5%
38 | CN1CCN(S(=O)(=O)c2cccc(C(=O)Nc3sc4c(c3-c3nc5ccccc5[nH]3)CCCC4)c2)CC1 | -16%
39 | C/C(=N\NC(=O)c1ccccc1O)c1ccc(Br)s1 | 8.3%
40 | NC(=O)CSc1nc(-c2ccccc2)nc2ccccc12 | -12.4%
41 | Cc1ccc(-n2c([S-])c(C(=O)NC(C)c3ccccc3)[n+]3ccccc23)cc1 (stereo not given) | -40.2%
42 | Cc1ccc2c(Cl)cc(Cl)c(OCC(=O)NC(=O)NCc3ccco3)c2n1 | -16.8%
43 | CCN(CC)CCNC(CC(=O)Nc1ccc(Cl)cc1Cl)C(=O)O (stereo not given) | -7%
44 | Cc1cccc2nc(CSc3nc4[nH]ncc4c(=O)n3-c3ccccc3Cl)cc(=O)n12 | 6.5%
45 | COc1cccc(C2C(C#N)=C(N)Oc3cc(C)n(Cc4ccccn4)c(=O)c32)c1OC (stereo not given) | -19.6%
46 | COc1cccc(OCC(O)CNC(C)c2ccccc2)c1 (stereo not given) | -39.9%
47 | CC(=O)c1nnn(-c2c(F)cccc2F)c1C | -11.8%
48 | COc1ccc(CN2CCSc3sccc3C2=O)cc1 | -4.1%

Row | SMILES | inhibition
49 | COc1ccc(-c2nc3ccccc3n2Cc2ccccc2)cc1 | 14.3%
50 | Cc1ccc(S(=O)(=O)N2CCCCC2)cc1NC(=O)CSc1ncnc2ccccc12 | 58.7%
51 | Cc1cccc(C)c1OCc1cc(C(=O)N2CCC(c3ccncc3)CC2)no1 | 6.6%
52 | CC(C)c1ccccc1OCC(=O)Nc1ccc2[nH]ncc2c1 | 47.7% (active)
53 | CCSc1nc2ccc(OC)cc2cc1C#N | -45.3%
54 | COc1ccc(/C=C/C(=O)Nc2ccc3nc4n(c(=O)c3c2)CCCC4)cc1OC | -31.1%
55 | CCn1c(SCC(=O)Nc2nc(C)c(C)s2)nnc1-c1ccco1 | 4.8%
56 | C(=C\c1ccncc1)/c1ccccc1 | -7.3%
57 | Cc1ccc(NC(=O)Cn2nnc3ccccc32)c(C)c1 | -16.7%
58 | CNC(=S)N/N=C/c1c(C)c(C(=O)c2ccc(F)cc2)n2ccccc12 | 0.6%
59 | Cc1ccccc1COC(=O)c1cc([N+](=O)[O-])ccc1N1CCOCC1 | -37.5%
60 | O=c1c2c([nH]c3ccccc13)C(=C1CCCC1)CC2 | 2.8%
61 | COc1cc(/C=C2\COC/C(=C\c3ccc(O)c(OC)c3)C2=O)ccc1O | 0%
62 | Cc1cc(C)cc(NC(=O)c2ccc(CSc3nnnn3C)cc2)c1 | -44.7%
63 | Cc1ccc(CN2C3CCCC2CC(NC(=O)c2ccc(F)cc2)C3)cc1 (stereo not given) | -0.1%
64 | CN1CCN(CCCNC(=O)Cn2nc(-c3ccccc3)ccc2=O)CC1 | -20.1%
65 | O=C(Nc1ccc(Cl)cc1)Nc1nnc(CSCc2ccccc2)s1 | -3.9%
66 | CC(=O)N1c2ccccc2C2(O)N=C(C)SC12 (stereo not given) | 66.4% (active)
67 | COc1cccc2c1OCC(C(=O)O)C2 (stereo not given) | -26.7%
68 | O=C(Nc1cccc(Cl)c1)Nc1nnc(-c2ccncc2)s1 | 95.7% (active)
69 | Cc1oc(-c2ccccc2Cl)nc1CN1CCCCC1CO (stereo not given) | -13.9%
70 | O=C(N/N=C/c1cn(-c2cccs2)nc1-c1ccccc1)c1ccccc1Br | -30.5%
71 | CC(=O)c1c(C)n(-c2cccc(Cl)c2)c2ccc(O)cc12 | -4.6%
72 | CC12CC(NC(=O)N1c1cccc(C(=O)N3CCN(c4ccccn4)CC3)c1)c1ccccc1O2 (stereo not given) | -1.9%

Row | SMILES | inhibition
73 | OCCN1CCN(Cc2cc(Cl)c3cccnc3c2O)CC1 | 26.4%
74 | CC(C)Cn1c(=O)c(C(=O)Nc2cnccn2)c(O)c2ccccc21 | 0.1%
75 | CCc1ccccc1NC(=S)NCCSc1ccc(Cl)cc1 | -3.7%
76 | Cc1nc2c(c(C)nn2-c2ccccc2)c(C)c1Cl | 6.2%
77 | O=C(Cc1ccc(Cl)cc1)Nc1ccccc1Sc1ccccc1 | -16.9%
78 | Cc1ccc(OCC(=O)N2CCc3ccccc3C2)cc1 | 4.6%
79 | CC(=O)CSc1ccc(-c2nc3cc(C)c(C)cc3[nH]2)cn1 | 58.4% (active)
80 | O=C1C2C3C=CC(CO)(O3)C2C(=O)N1c1ccc(-c2ccccc2)cc1 (stereo not given) | 35.6%
81 | COc1ccc(N=C2SC(C(=O)Nc3ccc(OC)cc3)CC(=O)N2CCN2CCOCC2)cc1 (stereo not given) | -18.8%
82 | CN1CCN(c2ccc(-c3ccnn3C(=O)Nc3cccc(C(F)(F)F)c3)cc2)CC1 | 19.1%
83 | Cc1oc(-c2ccccc2Cl)nc1CSc1nc2c(c(=O)[nH]1)CCC2 | 34%
84 | CC(Sc1nnc(N)s1)C(=O)Nc1ccc(N2CCOCC2)cc1 (stereo not given) | -20.5%
85 | OCCN1CCN(c2ncnc3ccc(Br)cc23)CC1 | 66.7% (active)
86 | O=C(Nc1nnc(C(F)(F)F)s1)c1c(F)cccc1F | 2%
87 | Cc1cccc(-c2cc3c(nn2)-c2ccccc2C3=O)c1 | -99%
88 | Cc1cc(C)nc(NC(=O)/C=C/c2ccc(Cl)cc2Cl)c1 | -58%
89 | Cc1ccc(NC(=O)COc2ncnc3cc([N+](=O)[O-])ccc23)cc1S(=O)(=O)N1CCOCC1 | -14.7%
90 | C#CCNC(=O)C1=C[C@H](c2cn(C(C)=O)c3ccccc23)C[C@H](OCc2ccc(CO)cc2)O1 | 46.1% (active)
91 | CCCN1CN(Cc2ccccc2)CNC1=S | -23.1%
92 | O=C(CSc1nc2ccccc2s1)Nc1ccc2c(c1)OCO2 | 12.2%
93 | COc1ccc2[nH]c(=O)c(CN(CC3CCCO3)C(=S)Nc3ccccc3)cc2c1 (stereo not given) | -31.7%
94 | Cc1c(C)[n+](=O)c2c(n1[O-])C(Br)CCC2Br (stereo not given) | -7.3%
95 | CC1(C)C2C/C(=N\O)C(C)(/[N+]([O-])=C/c3cccc([N+](=O)[O-])c3)CC21 (stereo not given) | 62.4% (active)
